Hit rate of the full screen: of about 120,000 compounds, about 5,300 (4.4%) were called active. Not shown: some 22% with an inconclusive outcome. Calls follow the shape of the dose curve; as a rule, active = well fitted inhibition curve with a large enough effect; inconclusive = small, poorly fitted or top-dose-only effect; inactive = no such curve, though single readings can be large or run the other way. What follows is part of a selection rich in actives, with near analogues and random picks from the rest. Where a call stands in place of a potency, no number is given.
Potency is read from the fitted curve at half-maximal effect.

A short description of this experiment: qHTS Primary assay for Inhibitors of Plasmodium falciparum Dd2 growth in vitro. Also: nearly all actives have a fitted effect of over 65% in size. The note with it: P. falciparum Dd2 growth, SYBR Green, 72 h; series mostly up to 28.9 µM. In outline: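 Infected erythrocytes (Dd2, 0.3% parasitemia, 2.5% hematocrit final) are added to compound in RPMI-1640/Albumax II medium, grown 72 h at 37C in low oxygen, then lysed with saponin/Triton-X containing SYBR Green and read by fluorescence.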
(Quantitative high-throughput screening tests each substance at several concentrations.)
`NCC(=O)N1CCCC2(Cc3ccccc3CN2C(=O)c2cccc(Cl)c2)C1` (stereo not given): the Potency was 11.2 µM (active).
Still for that read-out and setting: then `CC(C)c1noc(-c2cn(C3CCN(C(=O)COc4ccccc4)C3)nn2)n1` (stereo not given), with “inactive”.
Same read-out and setting: with `COC(=O)C1=CN(CC(=O)Nc2ccc(F)cc2F)S(=O)(=O)N=C1C` the entry was “inactive”.
The same measure, in the same setting: then `O=C1NCCCCCN(Cc2cccnc2)[C@@H]2CN(C(=O)C3CCCCC3)CC[C@@H]12`, with “inactive”.
As for `CCn1cc(S(=O)(=O)N2CC[C@H]3C(=O)NCCCCCCN(Cc4ccncc4)[C@@H]3C2)cn1`, the Potency result was “inactive”.
Take `CC(=O)N1CCC(NC[C@@H]2C=C(C)[C@H](Cc3nc4ccccc4n3C)C[C@H]2C(C)C)CC1`: the Potency is 4.47 µM (active).
The same measure, in the same setting: with `COc1cccc([S+](=O)([O-])N2CCC3(C2)C(=NC2CCCCC2)NC(=O)N3c2cccnc2)c1` (stereo not given) the entry was “inactive”; with `COc1ccc(C2Cn3nnc(-c4nc(-c5ccc(OC(C)C)cc5)no4)c3CO2)cc1` (stereo not given), “inactive”; with `Cn1cc(-c2ccccc2Oc2ccccc2)c2nc(CN3CCNC(=O)C3)cn2c1=O`, “inactive”.
Take `CCc1cc(N2CCN(CC3(O)CCCNC3)CC2)ncn1` (stereo not given): the Potency entry is “inactive”.
On the same count and under the same terms, then `Cc1ccc(-c2nc(C(=O)N3CCN(c4ccccn4)CC3)no2)cc1`, with “inactive”; and `CCN(CC)C(=O)C(NC(=O)c1ccc(OC)cc1)C1CCN(C(=O)C(C)C)CC1` (stereo not given), with “inactive”.
Same read-out and setting: then `Cc1ccc(F)cc1NC(=O)CCSc1nc(-c2ccco2)cc(C(F)(F)F)n1`, with 0.794 µM (active); and `Cc1ccc2c(c1)N1C(=O)OC[C@@H]1CCN(C(=O)Nc1ccccc1)C2`, with “inactive”.
Same read-out and setting: with `O=C1NCCCCCN(C(=O)NCCc2ccccc2)[C@H]2CCC[C@@H]12` the entry was “inactive”; with `O=C(NC1CCCC1)N1CC2CC(C1)[C@H]1CCCC(=O)N1C2` (stereo not given in full), “inactive”; with `COCC(=O)NC1CCN(c2ccc(C)cc2)C1=O` (stereo not given), “inactive”.
Turning to `Fc1ccc(NC2CCCN(Cc3ccc(C#Cc4cncnc4)cc3)C2)cc1F` (stereo not given), the Potency entry is “inactive”.
Still for that read-out and setting: with `CN1C(=O)CC[C@]2(C(=O)NCC3CCCCC3)CCCC[C@@H]12` the entry was “inactive”.
The same measure, in the same setting: with `COc1ccc(-c2cc3c(nc2-c2ccccc2)nc(C(=O)NCCN(C)C)n3C)cc1OC` the figure was 3.98 µM (active); with `O=C(c1ccccc1)N1CCOc2ccc(CN3CCc4ccccc4C3)cc2C1`, 7.94 µM (active); with `O=C(Cc1cccc(F)c1)N1CCCC(Cc2nncn2-c2ccccc2)C1` (stereo not given), “inactive”.
Still for that read-out and setting: with `COc1ccc(Cl)cc1NC(=O)Cn1c(=O)c2ccccc2n2nncc12` the entry was “inactive”; with `O=C(Cn1nc2n(c1=O)CCCC2)Nc1ccc(Cl)cc1`, “inactive”; with `CN(C)C[C@@H]1CN(C)C[C@H]1NC(=O)c1cc2ccccc2[nH]1`, “inactive”.
As for `O=C(NCC1CC1)C1CCCN(C2CCN(Cc3ccncc3)CC2)C1` (stereo not given), the Potency result is “inactive”.
Still for that read-out and setting: with `O=C(CCCN1C(=O)C(c2ccccc2)Oc2cccnc21)NCCc1noc(-c2ccncc2)n1` (stereo not given) the entry was “inactive”; with `Cn1ccnc1C(=O)N1CCCCCCNC(=O)[C@@H]2CCCC[C@@H]21`, “inactive”.
With `COc1cccc(CN2CCc3nc(SCC(=O)Nc4ccccc4)[nH]c(=O)c3C2)c1`, the Potency result is “inactive”.
Same read-out and setting: with `CCOc1ccc(-c2n[nH]c3c2C(c2ccccc2OC)N(c2ccc(Br)cc2)C3=O)cc1` (stereo not given) the figure was 10 µM (active); with `CC(C)c1ccc(N2C(=O)N[C@@H]3CCN(C(=O)c4ccc(C(C)(C)C)cc4)[C@@H]3C2=O)cc1`, “inactive”; with `C[S+](=O)([O-])N1CC2ON=C(C(=O)O)C2C1` (stereo not given), “inactive”.
The same measure, in the same setting: then `COc1ccccc1CNC(=O)CN1CCCC(CO)(CC2CC2)C1` (stereo not given), with “inactive”.
Same read-out and setting: then `Cc1noc(C)c1C(=O)N1CCCC(CCc2ccc(F)cc2F)C1` (stereo not given), with “inactive”; and `CCC(CC)C(=O)N1CCC(N2CCCC(C(=O)NCc3ccccc3)C2)CC1` (stereo not given), with 10 µM (active).
`O=C(NC1CCN(Cc2ccccc2)CC1)c1ccc(Cn2c(=O)c3ccccc3n(Cc3cccc(F)c3)c2=O)cc1`: the Potency is 7.94 µM (active).
Consider `CC1=C[C@@H](CNC(=O)COc2ccccc2)[C@H](C(C)C)C[C@H]1CC(=O)NCc1ccccn1`, for which the Potency entry was “inactive”.
On to `O=C(c1ccccn1)N1CCC2(CC1)C(=O)Nc1ccccc12`, for which the Potency entry was “inactive”.
On the same count and under the same terms, with `O=C1CC(c2ccccc2)N(C(=O)CNC(=O)NCc2ccc(F)cc2)CCCCCN1` (stereo not given) the entry was “inactive”; with `COc1ccc2[nH]c3c(c2c1)CCN(C)C31CCN(C(=O)c2ccoc2)CC1`, “inactive”; with `CN1CC(=O)N(c2ccccc2F)Cc2c(NCCc3ccc(F)cc3)ncnc21`, “inactive”.
Still for that read-out and setting: then `FC(F)(F)c1cccc(-c2cc(C3=CCOCC3)c3cncn3c2)c1`, with 14.1 µM (active).
Take `Cc1ccc(CCNC(=O)c2ccc3c(c2)nc2n3CCC(C)C2)cc1` (stereo not given): the Potency result is “inactive”.
The same measure, in the same setting: then `CCN(CC)CCCNC(=O)c1cn(C)c2ccc(S(=O)(=O)N(C)C3CCCCC3)cc2c1=O`, with “inactive”.
The same measure, in the same setting: with `C=CCCC(CN1CCCC1)Oc1cncc(C(=O)N2CCCC2)n1` (stereo not given) the figure was 7.94 µM (active); with `Cc1nc(N2CCC(NCCNc3ccncc3C)CC2)c2ccsc2n1`, 10 µM (active); with `Cc1nc(N)nc(C)c1CC(=O)N1CCC2(CC1)OCCCC2O` (stereo not given), “inactive”.
Still for that read-out and setting: with `COC(=O)c1ccccc1NC(=O)C(Cc1ccccc1)N1Cc2ccccc2C1=O` (stereo not given) the entry was “inactive”.
Regarding `O=C(Cc1cccs1)N1CCCCCC1c1nc(C2CC2)no1` (stereo not given), the Potency result is “inactive”.
Regarding `O=C(CN1CC2CC(C1)[C@H]1CCCC(=O)N1C2)N1CCN(c2ccccn2)CC1` (stereo not given in full), the Potency result was “inactive”.
Consider `COc1ccc(-c2nc(C(C)C)nc3c2CN(C(=O)c2ccc(C(F)(F)F)cc2)CC3)cc1`, for which the Potency result was “inactive”.
On the same count and under the same terms, then `Cn1nccc1CN1CCc2nc(C3CC3)nc(-c3ccc(O)cc3)c2C1`, with “inactive”.
Take `CCOc1ccc(-c2cc3nc(C4CCN(C(=O)OC(C)(C)C)CC4)c(C(=O)Nc4cccc(CC)c4)cn3n2)cc1`: the Potency was 7.94 µM (active).
On the same count and under the same terms, then `O=C(O)c1ccc(CSc2nc3cccnc3n2Cc2cccc(F)c2)cc1`, with “inactive”.
Same read-out and setting: with `O=C(Nc1cccnc1)N[C@@H]1C[C@H](CO)[C@@H](O)[C@H]1O` the entry was “inactive”.
On the same count and under the same terms, with `NS(=O)(=O)c1ccc(F)c(C(=O)NCc2ccc3nonc3c2)c1` the entry was “inactive”.
Regarding `COc1ccc(-c2ccc3c(c2)C(=O)N2CCN(C(=O)CC4(CC(=O)O)CCCC4)C[C@H]2C(=O)N3)cc1`, the Potency entry was “inactive”.
On the same count and under the same terms, with `CCNC(=O)c1c(C)oc2c1CN(C(=O)CCc1ccccc1)CC2` the entry was “inactive”; with `Cc1cc(=O)[nH]c(NCCNC(=O)c2cc(-c3cccn3C)n[nH]2)n1`, “inactive”.
The same measure, in the same setting: with `CCn1cnnc1CC1CCN(C(=O)C2CCN(Cc3nc(-c4cccc(C)c4)oc3C)CC2)CC1` the figure was 3.16 µM (active).
Same read-out and setting: with `Cc1cc(NC(=O)c2ccc(Cn3ccn4nc5c(c4c3=O)CCCC5)cc2)ccc1F` the entry was “inactive”; with `COC(=O)c1scc(-c2ccc(C)cc2)c1S(=O)(=O)Nc1cc(Cl)c(OC)cc1OC`, 8.91 µM (active); with `CCOc1ccc2c(n1)CCN(C(=O)C(C)C)C2`, “inactive”.
As to `CCc1noc(C)c1C(=O)N1CC[C@@H](NC(=O)c2ccccn2)[C@H](O)C1`, the Potency result is “inactive”.
Still for that read-out and setting: with `O=C(N1CCCC(Cc2nc(C3CCOCC3)no2)C1)C1(c2ccccc2)CC1` (stereo not given) the entry was “inactive”; with `Cn1ncc(N2CCC(C(=O)N3CC=C(c4ccccc4)CC3)C2)cc1=O` (stereo not given), “inactive”.
Still for that read-out and setting: with `O=C(CCc1ccccc1)NCc1ccc2c(c1)CCN2C(=O)c1ccccc1` the entry was “inactive”; with `CCn1cc(S(=O)(=O)N2CCC3(CC2)CN(Cc2ccc(OC)cc2)C3=O)cn1`, “inactive”.
On to `O=C(c1ccc2cc[nH]c2c1)N1CCCN(c2cc(-c3ccc(Cl)cc3)[nH]n2)CC1`, for which the Potency entry was “inactive”.
As to `Cn1cc(CN2CCOC[C@H](Oc3ccc(S(C)(=O)=O)cc3)C2)c2ccccc21`, the Potency was 10 µM (active).
Take `Cc1ccc(C(=O)Nc2ccc3ncnc(N4CCCCC4)c3c2)s1`: the Potency result is “inactive”.
The same measure, in the same setting: with `O=C(Cn1ccn2nc(-c3ccccc3)c(CO)c2c1=O)Nc1cc(F)ccc1Cl` the entry was “inactive”; with `CCOc1ccc(NC(=O)Cn2c(-c3ccc(F)cc3)nc(C)cc2=O)cc1`, “inactive”; with `Cc1cn2nc(C(=O)N3CCC(NC(=O)c4ccc(C#N)cc4)CC3)cc2c(=O)[nH]1`, “inactive”.
`CC1=C[C@@H](CN2CCCC2)[C@H](C(C)C)C[C@H]1Cc1nnc(-c2ccc([N+](=O)[O-])cc2)o1`: the Potency was 1.78 µM (active).
The same measure, in the same setting: then `CC1=C[C@@H](CNC(=O)CC2(CC(=O)O)CCCC2)[C@H](C(C)C)C[C@H]1Cc1nc2c(C)cccc2[nH]1`, with “inactive”; and `Cc1cc(F)ccc1NC(=O)CCC1CCCN(C(=O)c2ccc(Cl)s2)C1` (stereo not given), with “inactive”; and `Cn1cc(-c2ccccc2)cc1C(=O)NCc1ccc(N2CCOCC2)cc1`, with “inactive”.
On the same count and under the same terms, then `Cc1nn(-c2ccc(C(C)C)cc2)c(C)c1[C@@H]1C=C[C@@H](NC(=O)CC2(CC(=O)O)CCCC2)C1`, with “inactive”.
On to `CC(C)CCN1C(=O)CC[C@]2(C(=O)N3CCN(C)CC3)CCCC[C@@H]12`, for which the Potency was 11.2 µM (active).
Same read-out and setting: then `Oc1ccccc1CN1CCOC[C@H]1c1ncc(-c2ccc(C(F)(F)F)cc2)[nH]1`, with 1.26 µM (active); and `Cc1ccc(-c2noc([C@@H]3CCCN3C(=O)c3cc(Cl)ccc3F)n2)cc1`, with “inactive”.
Same read-out and setting: with `CN(C)C(=O)c1cccnc1N1CC2CC(C1)[C@H]1CCCC(=O)N1C2` (stereo not given in full) the entry was “inactive”.
On the same count and under the same terms, then `O=C(Nc1ccc2ncnc(N3CCCCC3)c2c1)c1cccc(Cl)c1`, with “inactive”.
Regarding `CCCCNC(=O)C1CCCN(c2nnc(C)c3c(C)n(-c4ccc(Cl)cc4)nc23)C1` (stereo not given), the Potency result was “inactive”.
The same measure, in the same setting: with `Cc1nn2c(c1-c1ccccc1-c1ccccc1)N(CC1CC1)CCC2` the figure was 0.316 µM (active); with `CNC(=O)[C@@H]1CN(Cc2cccc(OC)c2)C[C@H]1CO`, “inactive”; with `COc1cccc(-c2cc(C(=O)N3CCC(c4nn(C)c(=O)n4C(C)C)CC3)[nH]n2)c1`, “inactive”.
`CN(C)c1nc2c(c(=O)[nH]1)CCN(Cc1ccncc1)CC2`: the outcome was “inactive [at 5.79 µM]”.
In the case of `COc1ccc(CNC(=O)c2cccc3c2CCN3C(=O)c2ccc(F)cc2)cc1OC`, the Potency entry was “inactive”.
Still for that read-out and setting: with `CN1CCN(Cc2ccc(Nc3ncc(-c4cccnc4)c4c3OCC4)cc2)CC1` the figure was 10 µM (active).
The same measure, in the same setting: with `Cc1noc2c(-c3cccc(CO)c3)cc(-c3ccccc3)nc12` the entry was “inactive”.
On the same count and under the same terms, then `COc1ccc(Cl)cc1NC(=O)c1sc2nc3c(cc2c1N)CN(C)CC3`, with “inactive”; and `COc1ccc(Cn2ccnc2SCC(=O)Nc2ccc3c(c2)OCO3)cc1`, with “inactive”.
Turning to `Cc1noc2c(NC3CCCCC3)cc(-c3ccsc3)nc12`, the Potency entry is “inactive”.

For the origin of these results see PubChem BioAssay AID1347417 (National Center for Advancing Translational Sciences (NCATS), 2020).
